Screening data deposited in PubChem BioAssay by National Center for Advancing Translational Sciences (NCATS).
D2 antag: HTS Assay for Allosteric Antagonists of the Human D2 Dopamine Receptor: Primary Screen for Antagonists | D(2) dopamine receptor (Homo sapiens), P14416 | HEK293 TREx D2 cells, calcium flux, dopamine EC80 | inhibition, % at 10 µM | actives 2% (n = 340,000); in the data active = inhibition above about 30%; inactive = below that, where a call was filed; also: 0% is about no effect
Target sequence (P14416 whole entry, looked up): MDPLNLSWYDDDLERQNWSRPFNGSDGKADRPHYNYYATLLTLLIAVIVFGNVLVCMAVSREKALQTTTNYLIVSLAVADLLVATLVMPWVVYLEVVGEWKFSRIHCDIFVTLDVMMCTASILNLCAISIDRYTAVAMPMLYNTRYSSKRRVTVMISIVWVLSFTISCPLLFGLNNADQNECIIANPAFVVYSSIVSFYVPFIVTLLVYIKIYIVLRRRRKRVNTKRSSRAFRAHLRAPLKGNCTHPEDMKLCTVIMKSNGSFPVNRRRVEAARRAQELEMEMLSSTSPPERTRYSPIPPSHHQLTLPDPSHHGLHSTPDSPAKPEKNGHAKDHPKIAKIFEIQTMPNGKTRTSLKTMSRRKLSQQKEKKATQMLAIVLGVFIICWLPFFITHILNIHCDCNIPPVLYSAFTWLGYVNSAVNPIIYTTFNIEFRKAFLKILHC
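Cells plated overnight at 30 C with tetracycline; no-wash calcium dye, 30–90 min RT; 10 s baseline; compound pinned; 180 s read; EC80 dopamine added; another 180 s read.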
D2 PAM-1: Beta-Arrestin HTS for Positive Allosteric Modulators of the Human D2 Dopamine Receptor: Potentiators. D(2) dopamine receptor (Homo sapiens), P14416. DiscoveRx D2 beta-arrestin cells, luminescence, 90 min; 100% = 57 uM dopamine signal. potentiation, % (test concentration not listed). actives 0.23% (n = 360,000); in the data active = potentiation above about 50%; inconclusive = mostly about 30% to 49%
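PathHunter beta-arrestin assay in DiscoveRx D2 cells. Compounds were added with an EC20 of dopamine (50 nM final) for 90 min at 37 deg C. Luminescence was read 1 h after detection reagent, with 57 uM dopamine as the EC100 control.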
D2 PAM-2: HTS Assay for Positive Allosteric Modulators of the Human D2 Dopamine Receptor: Primary Screen for Potentiators; HEK293 T-REx D2, calcium flux, EC20 dopamine potentiation; potentiation, % at 10 µM; actives 0.34% (n = 340,000); AID 485347, 2010;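 active = potentiation over 3 SD above the plate norm, cut at about 30% in these data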; also: 0% is about no effect
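Primary screen. Calcium kinetics in induced HEK293 T-REx D2 cells: compound pre-addition 180 s, EC20 dopamine, 180 s more.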
Anesthetic bind: qHTS Assay for Identification of Novel General Anesthetics | Ferritin light chain (Equus caballus), P02791 | apoferritin/1-aminoanthracene competitive binding, fluorescence | Potency, µM (series often up to 77.5 µM), without a hit: top-dose activity change, negative = displacement, actives largely listed as inhibitors | actives 0.074% (n = 350,000); active = well fitted inhibition curve with a large enough effect; inconclusive = small, poorly fitted or top-dose-only effect; inactive = no such curve, though single readings can be large or run the other way; also: potency is read from the fitted curve at half-maximal effect; % is scaled to controls: 0 for no effect and ±100 for the full control effect; nearly all actives have a fitted effect of over 20% in size
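Horse-spleen apoferritin (10 uM) in 50% saturated 1-aminoanthracene in PBS was incubated 10 min at room temperature with compound. Fluorescence (ex 380, em 535 nm) was normalized to free and bound 1-AMA, with concentration-response fitted by a four-parameter Hill equation.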
D2 ag-1: Beta-Arrestin HTS for Positive Allosteric Modulators of the Human D2 Dopamine Receptor: Agonists; actives 0.084% (n = 360,000); AID 624465, 2012; D(2) dopamine receptor (Homo sapiens), P14416; DiscoveRx PathHunter D2 beta-arrestin, luminescence, 90 min; 100% = 57 uM dopamine signal; activation, % (test concentration not listed); in the data active = activation above about 40%; inconclusive = between about 15% and that limit
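Agonist mode: compounds alone added to overnight-plated D2 PathHunter cells for 90 min at 37 C, with 57 uM final dopamine (EC100) defining full response. Beta-arrestin recruitment detected by chemiluminescent reagent, read after 1 h at ambient temperature.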
D2 ag-2: HTS Assay for Allosteric Agonists of the Human D2 Dopamine Receptor: Primary Screen for Agonists | D(2) dopamine receptor (Homo sapiens), P14416 | HEK293 T-REx D2 cells, calcium flux agonist mode | actives 0.53% (n = 340,000) | activation, % at 2 µM;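 active = activation over 3 SD above normal in the single-dose calcium agonist read, cut at about 30% in these data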; also: 0% is about no effect
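Agonism is scored from calcium flux in a force-coupled, inducible HEK293 cell line expressing D2, read kinetically for 180 s after compound addition against dopamine controls.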
Active calls of the source: *; ? = inconclusive; . = no result shown. Most compounds without a hit are left out; they make up all but 2.5% or so of the library.

SMILES	D2 antag	D2 PAM-1	D2 PAM-2	Anesthetic bind	D2 ag-1	D2 ag-2
CCOc1ccc(NC(=O)C2CC(=O)N(Cc3ccco3)C2)cc1 (configuration not stated)	.	2	-7	.	-1	.
CC(C)(C)NCCOc1ccc2ccccc2c1	45*	-11	-21	-8%	-2	3
COCCNc1ncnc2c1ncn2[C@H]1CN(CCc2ccccc2)C[C@@H](CO)O1	.	0	.	.	-3	.
O=C(CN1CCN(c2ccccc2F)CC1)c1ccc(O)c(O)c1	9	-15	-22	-11%	10	61*
O=C(NC1CC1)C1CCN(C2CCN(C(=O)Cc3ccc(F)cc3)CC2)CC1	34*	-2	13	2%	1	2
CC1CC(OCC(O)CN2CCOCC2)CC(C)(C)C1 (configuration not stated)	46*	1	-4	-4%	1	0
O=C(Nc1cccnc1)c1cccc(S(=O)(=O)N2CCCCC2)c1	53*	-1	-3	-6%	1	1
O=C(NCC(c1ccc(F)cc1)N1CCOCC1)c1cccnc1Sc1ccc(Cl)cc1 (configuration not stated)	4	-5	10	.	-7	1
O=C(NCc1ccccc1Cl)NC(=O)c1ccccc1	33*	-3	-13	-2%	1	0
CCCn1cc(S(=O)(=O)c2ccccc2)c(=O)c2cc(CC)ccc21	6	-7	-6	-2%	8	-1
CC(=O)Nc1ccc(Oc2sc(C(=O)c3ccccc3)c(N)c2C#N)cc1	31*	-10	-5	-14%	-3	0
CCCCn1c(CCC)nc([N+](=O)[O-])c1Sc1ccc(Cl)cn1	40*	-13	-12	?	-2	2
CCOc1cc(/C=C2\COc3ccccc3C2=O)cc(Br)c1OCC(=O)N(C)C	44*	-5	-1	1%	-1	11
Cc1cc(C)n(-c2nc3ccccc3n3nnnc23)n1	4	-2	33*	-4%	0	-1
CC(C)/C(O)=C1/C(=O)OC(c2ccoc2)[C@@]2(C)C(O)C(O)[C@@]34OC5(C)OC67CC(C)(C(O)[C@@]6(O)C(O)[C@@]3(O5)C12)C(CC(=O)O)[C@@]74C (some centres not stated)	.	.	.	-17%	.	.
Cc1ccc2nc(CSc3nnc(NC(=O)COc4ccccc4)s3)cc(=O)n2c1	.	.	11	-7%	.	0
COc1ccc(/C(N)=N/OC(=O)c2ccco2)cc1OC	-6	7	32*	-8%	10	0
Cc1cc(CN2CCN(c3cccc(C)c3C)CC2)cs1	.	.	-26	-8%	.	-1
NC(=O)c1c(NC(=O)c2ccccc2)sc2c1CCN(Cc1ccccc1)C2	6	-7	-7	43%	-1	44*
Cc1nn(Cc2ccccc2Cl)c(C)c1C(=O)NC1=NCCS1	22	21	8	-15%	0	0
Brc1ccc(COc2cccc3cccnc23)cc1	.	-6	.	.	-3	.
